44 compounds from PubChem BioAssay (NCATS) can be followed below.

Records with an inconclusive call do not appear. Where a call stands in place of a potency, no number is given. Activity calls are given as the source filed them. Unless noted, calls follow the shape of the dose curve; as a rule, active = well fitted curve in the direction sought with a large enough effect; inconclusive = small, poorly fitted or top-dose-only effect, or another doubt; inactive = no such curve, though single readings can be large; an effect the other way counts as inactive or inconclusive. Starred links: 1 amine or outer side, 2 acyl side, 3 side chain; linkers in the order of their positions; H or OH if unused. Positions of bridges follow the written chain, without caps; N, C: chain ends. Non-standard residues stand in square brackets, D forms with d. Residues, ends and D or L forms follow the SMILES beside them. Chains are numbered I, II in the order given. *: point of attachment. Actinocin(9to1) = Cc1c2oc3c(C)ccc(C(=O)[*:1])c3nc-2c(C(=O)[*:2])c(N)c1=O; NMeV = CN[CH](C(=O)O)C(C)C; Cbz = O=C(OCc1ccccc1)*; Sar = CNCC(=O)O

The nature of test [1]: NCATS anti-infectives library activity on the primary C. elegans qHTS viability assay (AID 1745855; calls by dose curve). The gist of the method:
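Viability read-out is GFP fluorescence of PE254-GFP-FLuc C. elegans, measured by laser cytometry (488 nm) at day 0, 3 and 7. Ten L1 worms per well were incubated 7 days at 21 °C with compounds and bacterial capsules in S medium.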

The target in test [2] is Glutathione peroxidase 1 (Homo sapiens) (UniProt P07203). In words: Primary qHTS Assay for Inhibitors of Recombinant Selenoprotein Glutathione Peroxidase 1 (GPX1) (AID 1845191). Also: nearly all actives have a fitted effect of over 65% in size. The gist of the method:
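Recombinant GPX1 (10 nM final) was preincubated with compound for 30 min at room temperature, then reacted with 1 mM GSH, 0.5 mM CHP, 0.5 mM NADPH and 100 nM glutathione reductase; NADPH fluorescence (340/450 nm) was read at 0 and 15 min.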
On the technique in general: qHTS replaces the single test concentration by a dilution series.

In test [3] the target is Phospholipid hydroperoxide glutathione peroxidase GPX4 (Homo sapiens) (UniProt P36969). The experiment in a line: Primary qHTS Assay for Inhibitors of Recombinant Selenoprotein Glutathione Peroxidase 4 (GPX4) (AID 1845192). Also: nearly all actives have a fitted effect of over 65% in size. Also: potency is read from the fitted curve at half-maximal effect. The gist of the method: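 GR-coupled readout: 100 nM GR, 1 mM GSH, 0.5 mM NADPH; NADPH fluorescence (ex 340/em 450 nm) read at t=0 and after 15 min RT. GPX4 200 nM, preincubated 30 min with compound; substrate 0.5 mM CHP.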
Sequence of Phospholipid hydroperoxide glutathione peroxidase GPX4 (Homo sapiens) (P36969 whole entry, looked up): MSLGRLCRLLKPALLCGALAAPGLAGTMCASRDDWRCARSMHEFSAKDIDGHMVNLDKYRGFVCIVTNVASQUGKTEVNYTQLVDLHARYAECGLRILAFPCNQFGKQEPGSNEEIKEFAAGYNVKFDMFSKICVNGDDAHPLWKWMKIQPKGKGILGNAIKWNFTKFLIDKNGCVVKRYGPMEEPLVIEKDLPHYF

Test [4] addresses Phenylethanolamine N-methyltransferase (Homo sapiens) (UniProt P11086). In words: Confirmatory Screen for Target Class Profiling of Small Molecule Inhibitors of Methyltransferases (AID 1745852). The note with it: MTase-Glo luminescence, SAH detection, recombinant enzyme; measured here: PNMT max response; stronger effect = lower value.
The nature of test [5]: NCATS anti-infectives library activity on HEK293 viability as a counter-qHTS vs the C. elegans viability qHTS (AID 1745854).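 Also: HEK293 cells exposed to compounds for 24 hr before the viability read.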 Also: potency is read from the fitted curve at half-maximal effect. The gist of the method: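 HEK293 cells (1,500/well) exposed 24 hr at 37C to 1:5 titrations, up to 41.7 uM final; counter-screen to a C. elegans viability qHTS. Viability by CellTiter-Glo luminescence after 10 min at room temperature; digitonin as control.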

Sequence of Glutathione peroxidase 1 (Homo sapiens) (P07203 whole entry, looked up): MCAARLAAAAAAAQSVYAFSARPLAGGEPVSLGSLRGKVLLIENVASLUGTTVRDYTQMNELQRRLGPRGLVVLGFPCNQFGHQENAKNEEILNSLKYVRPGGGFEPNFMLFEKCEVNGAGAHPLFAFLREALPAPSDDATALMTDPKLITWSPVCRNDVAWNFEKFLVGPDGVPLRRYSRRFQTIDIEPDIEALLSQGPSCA
Sequence of Phenylethanolamine N-methyltransferase (Homo sapiens) (P11086 whole entry, looked up): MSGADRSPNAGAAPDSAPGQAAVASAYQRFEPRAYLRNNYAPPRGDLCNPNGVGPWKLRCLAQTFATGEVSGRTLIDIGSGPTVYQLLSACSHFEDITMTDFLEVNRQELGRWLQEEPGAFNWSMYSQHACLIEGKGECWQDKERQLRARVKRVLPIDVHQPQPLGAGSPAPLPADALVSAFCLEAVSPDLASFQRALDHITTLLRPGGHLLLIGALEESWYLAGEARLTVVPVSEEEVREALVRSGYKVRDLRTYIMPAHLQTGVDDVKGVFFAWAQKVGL

`CC(C)C[C@@H](C=O)NC(=O)[C@H](CC(C)C)NC(=O)[C@H](CC(C)C)NC(=O)OCc1ccccc1` (Cbz-Leu-Leu-Leu-aldehyde): the Potency result in test [1], in test [2] and in test [3] was “inactive” throughout.
With `O=C(Nc1cc2cc[nH]c2cn1)c1ccccc1`, the activity in test [4] is -83.3%. Also, the Potency entry in test [2] and in test [3] was “inactive” throughout.
As to `C[C@H](NCc1ccc(OCc2cccc(F)c2)cc1)C(N)=O`, the Potency entry in test [5] and in test [2] was “inactive” each time.
Take `c1cc(N[C@@H]2CCNC2)nc(-c2cnc3ccc(-c4cn[nH]c4)cn23)c1`: the activity in test [4] was -12.3%. For the same compound, in test [2], the Potency entry is “inactive”. For the same compound, the Potency in test [3] is 25.5 µM (active).
`Cc1cnc(Nc2ccc(N3CCN(C)CC3)cc2)nc1Nc1cccc(S(=O)(=O)NC(C)(C)C)c1`: the activity in test [4] came to 0.463%. In addition, the Potency entry in test [2] and in test [3] was “inactive” in each case.
Take `CN(C)c1ccc(C(=O)NCCCCCCC(=O)NO)cc1`: the Potency result in test [5], in test [1], in test [2] and in test [3] was “inactive” each time.
In the case of `c1ccc(CNc2nc(NCc3ccccc3)c3ccccc3n2)cc1`, in test [5], the Potency was 22.4 µM (active). The Potency result in test [2] and in test [3] was “inactive” in each case.
As to `O=S(=O)(O)CCSSCCS(=O)(=O)O`, the Potency entry in test [2] was “inactive”.
Same read-out and setting: for `N#Cc1cc(NC(=O)Nc2nnc(-c3ccncc3)s2)ccc1-c1cn[nH]c1` the value was “inactive”.
In the case of `N[C@H]1CN(c2c(F)cc3c(=O)c(C(=O)O)cn(C4C[C@@H]4F)c3c2Cl)CC12CC2` (stereo not given in full), the Potency result in test [2] was “inactive”.
As for `c1cncc(CN2CCC(n3ncc4c(N5CCOCC5)nc(-c5ccc6[nH]ccc6c5)nc43)CC2)c1`, the Potency entry in test [2] is “inactive”.
As to `CC1=C(C(=O)Nc2cc3cn[nH]c3cc2F)C(c2ccc(Cl)cc2F)N=C(c2ccnc(Cl)c2)N1` (stereo not given), in test [2], the Potency entry was “inactive”.
Still for that read-out and setting: for `CC(C)[C@H](CO)Nc1nc(Nc2cccc(Cl)c2)c2ncn(C(C)C)c2n1` the value was “inactive”; for `CCCCOc1ccc(C(=O)Nc2ccc(F)cc2F)cc1`, “inactive”; for `Nc1nc(N)c2nc(-c3cccc(O)c3)c(-c3cccc(O)c3)nc2n1`, “inactive”.
Still for that read-out and setting: for `CC(=O)SCC(Cc1ccccc1)C(=O)NCC(=O)OCc1ccccc1` (stereo not given) the value was “inactive”; for `Cc1cncc2cccc(S(=O)(=O)N3CCCN(C(=O)CN)C[C@@H]3C)c12`, “inactive”.
Still for that read-out and setting: for `C[C@@H]1C(=O)O[C@H]2CC34[C@H]5C[C@@H](C(C)(C)C)C36[C@H](OC(=O)[C@@H]6O)O[C@@]4(C(=O)O5)[C@]21O` (stereo not given in full) the value was “inactive”; for `CNC(=O)Nc1ccc(-c2nc(N3CC4CCC(C3)O4)c3cnn(C4CCC5(CC4)OCCO5)c3n2)cc1`, “inactive”; for `Cc1c2oc3c(C)ccc(C(=O)NC4C(=O)NC(C(C)C)C(=O)N5CCCC5C(=O)N(C)CC(=O)N(C)C(C(C)C)C(=O)OC4C)c3nc-2c(C(=O)NC2C(=O)NC(C(C)C)C(=O)N3CCCC3C(=O)N(C)CC(=O)N(C)C(C(C)C)C(=O)OC2C)c(N)c1=O` (stereo not given) (I: TVP[Sar][NMeV] / II: TVP[Sar][NMeV]; ester I:1-I:C, II:1-II:C; linker I:N-II:N via Actinocin(9to1); configuration not given here), “inactive”.
For the compound `COc1cc(O)c2c(c1)C1OC1C[C@H](O)[C@H](O)C(=O)C=CC[C@H](C)OC2=O` (stereo not given in full), in test [2], the Potency result is “inactive”.
Take `Cn1cc(-c2ccc3ncc(Cc4ccc5ncccc5c4)n3n2)cn1`: in test [2], the Potency entry was “inactive”.
With `COC(=O)C1C2CC3c4[nH]c5cc(OC)ccc5c4CCN3CC2CC(OC(=O)c2cc(OC)c(OC)c(OC)c2)C1OC` (stereo not given), in test [2], the Potency entry was “inactive”.
For the compound `O=C1NC(O)CCN1[C@@H]1O[C@H](CO)[C@H](O)[C@H]1O` (stereo not given in full), in test [2], the Potency result was “inactive”.
For the compound `CC(C)C[C@H](NC(=O)CNC(=O)c1cc(Cl)ccc1Cl)B1OC(=O)CC(CC(=O)O)(C(=O)O)O1` (stereo not given in full), the Potency entry in test [2] was “inactive”.
Consider `C[C@H]1COc2c(N3CCN(C)CC3)c(F)cc3c(=O)c(C(=O)O)cn1c23`, for which the Potency entry in test [2] is “inactive”.
As for `COc1cc2c(cc1OC)[C@@H]1C(=O)c3ccc4c(c3O[C@@H]1CO2)C=CC(C)(C)O4`, the Potency result in test [2] is “inactive”.
`NC1=N[C@H]2[C@H](CS[C@H]2CCCCC(=O)O)N1`: in test [2], the Potency result was “inactive”.
With `NC(=O)c1cccc(-c2cccc(OC(=O)NC3CCCCC3)c2)c1`, the Potency result in test [2] is “inactive”.
On to `COc1cc2ncnc(Nc3cccc(Br)c3)c2cc1OC`, for which the Potency entry in test [2] is “inactive”.
For the compound `O=c1c(O)c(-c2ccc(O)c(O)c2)oc2cc(O)ccc12`, the Potency entry in test [2] was “inactive”.
For the compound `COc1cc(C)c(Sc2cnc(NC(=O)c3ccc(CNC(C)C(C)(C)C)cc3)s2)cc1C(=O)N1CCN(C(C)=O)CC1` (stereo not given), the Potency entry in test [2] was “inactive”.
Consider `CCOc1cc2c(c(F)c1OCC)C(=N)N(CC(=O)c1cc(N3CCOCC3)c(OC)c(C(C)(C)C)c1)C2`, for which the Potency entry in test [2] is “inactive”.
For `Cn1cc(C[C@@H](N)C(=O)O)c2ccccc21`, the outcome in test [2] is “inactive [at 9.52 µM]”.
As to `Cc1noc(-c2ccc(CSCCC(=O)O)cc2)c1NC(=O)OC(C)c1ccccc1Cl` (stereo not given), the Potency result in test [2] was “inactive”.
Regarding `Cn1cnc2c(F)c(Nc3ccc(Br)cc3F)c(C(=O)NOCCO)cc21`, the Potency entry in test [2] was “inactive”.
As to `C#CCC(Cc1cnc2nc(N)nc(N)c2n1)c1ccc(C(=O)N[C@@H](CCC(=O)O)C(=O)O)cc1` (stereo not given in full), the Potency entry in test [2] is “inactive”.
For the compound `C[C@@H](Cc1cc2c(c(C(N)=O)c1)N(CCCO)CC2)NCCOc1ccccc1OCC(F)(F)F`, the Potency entry in test [2] was “inactive”.
Consider `Cc1cc(Nc2ncc3c(n2)N(C)C(=O)N(c2cc(NC(=O)c4cccc(C(F)(F)F)c4)ccc2C)C3)n(C)n1`, for which, in test [2], the Potency result was “inactive”.
Consider `CCc1c(O)cc(O)c(C(=O)c2ccc(OCCN3CCOCC3)c(OC)c2)c1CC(=O)N(CCOC)CCOC`, for which the Potency entry in test [2] is “inactive”.
For `C[C@](Cc1c[nH]c2ccccc12)(NC(=O)OC1C2CC3CC(C2)CC1C3)C(=O)NC[C@H](NC(=O)CCC(=O)O)c1ccccc1` (stereo not given in full), the Potency entry in test [2] was “inactive”.
For `CC(C)Oc1ccc(C(=O)N[C@H](CNC(=O)CN(C)C)Cc2ccc(-c3cn4cccc([C@H](C)O)c4n3)cc2)cc1Cl`, the Potency entry in test [2] is “inactive”.
With `CC(N[C@H]1CCCC[C@H]1NC(=O)c1ccc(Cl)cc1)c1cccc2ccccc12` (stereo not given in full), the Potency result in test [2] and in test [3] was “inactive” in each case.
As for `Cc1cc(C(=O)NOCCO)c(Nc2ccc(I)cc2F)n(C)c1=O`, the Potency result in test [2] and in test [3] was “inactive” in each case.
